Results filed as inconclusive are left out. Active and inactive are the calls of the source. Calls come from the whole dose curve.

A short description of the assay: VSV-G qHTS counterscreen for inhibitors of SARS-S pseudo-typed particle cell entry. The settings on record: VSV-G pseudotyped particle entry counterscreen, luciferase; series mostly up to 57.1 µM; activity, negative = inhibition: at the top concentration. On the technique in general: In qHTS, concentration-response curves come from the screen itself.
In the case of `COc1ccc(Cc2nccc3cc(OC)c(OC)cc23)cc1OC`, the Potency was 19.2 µM (active).
The same measure, in the same setting: the value for `CC(C)(C)C(=O)OCOP(=O)(COCCn1cnc2c(N)ncnc21)OCOC(=O)C(C)(C)C` was 0.0681 µM (active); that for `C[C@@H](c1nc(-c2ccc(C#N)cc2)cs1)[C@](O)(Cn1cncn1)c1cc(F)ccc1F` was 21.5 µM (active).
On the same count and under the same terms, the value for `O=C1CCc2ccc(OCCCCN3CCN(c4cccc(Cl)c4Cl)CC3)cc2N1` was 19.2 µM (active); that for `C[C@]12CC[C@H](O)C[C@H]1CCC1C2CC[C@]2(C)[C@@H](c3ccc(=O)oc3)C[C@H]3O[C@]132` (some centres undefined) was 9.61 µM (active).
On the same count and under the same terms, for `COc1cccc2c1C(=O)c1c(O)c3c(c(O)c1C2=O)C[C@@](O)(C(=O)CO)CC3OC1CC(N2CCOC(OC)C2)C(O)C(C)O1` (some centres undefined) the value was 0.108 µM (active); for `CC[C@@]1(O)C(=O)OCc2c1cc1n(c2=O)Cc2cc3c([N+](=O)[O-])cccc3nc2-1`, 0.124 µM (active); for `COc1cc2nccc(Oc3ccc(NC(=O)C4(C(=O)Nc5ccc(F)cc5)CC4)cc3)c2cc1OC`, 21.5 µM (active).
In the case of `C[n+]1c2cc(N)ccc2cc2ccc(N)cc21` (tested in a mixture with another compound), the Potency was 4.82 µM (active).
As for `O=C(Nc1ccc(Cl)cc1)Nc1ccc(Cl)c(C(F)(F)F)c1`, the Potency is 9.61 µM (active).
Regarding `CNCCCC12CCC(c3ccccc31)c1ccccc12`, the “activity, negative = inhibition” value is -5.33% (inactive).
For `CO[C@@]12[C@H](COC(N)=O)C3=C(C(=O)C(C)=C(N)C3=O)N1C[C@@H]1N[C@@H]12`, the Potency was 3.41 µM (active).
Regarding `CC(=O)Oc1ccccc1C(=O)Nc1ncc([N+](=O)[O-])s1`, the Potency is 6.81 µM (active).
On the same count and under the same terms, the value for `COc1ccc2cc3[n+](cc2c1OC)CCc1cc2c(cc1-3)OCO2` was 17.1 µM (active).
Turning to `CN1CC[C@H](CN2c3ccccc3Sc3ccccc32)C1`, the “activity, negative = inhibition” value was -2.37% (inactive).
Regarding `O=c1ccc2ccccc2o1`, the “activity, negative = inhibition” value was 0% (inactive).
With `Cc1nnc2n1-c1sc(CCc3ccc(CC(C)C)cc3)cc1C(c1ccccc1Cl)=NC2C` (centres undefined), the Potency is 27.1 µM (active).
In the case of `COc1cccc2c1C(=O)c1c(O)c3c(c(O)c1C2=O)C[C@@](O)(C(=O)CO)C[C@@H]3O[C@H]1C[C@H](N)[C@@H](O)[C@H](C)O1`, the Potency is 4.82 µM (active).
As to `COc1cc(NS(C)(=O)=O)ccc1Nc1c2ccccc2nc2ccccc12`, the Potency was 0.764 µM (active).
Take `C[C@@H]1CCO[C@H]2Cn3cc(C(=O)NCc4ccc(F)cc4F)c(=O)c(O)c3C(=O)N12`: the Potency was 0.0054 µM (active).
On to `Nc1ccn([C@@H]2O[C@H](CO)[C@@H](O)C2(F)F)c(=O)n1`, for which the Potency was 0.171 µM (active).
For `N/C(=N\N=C\c1ccc(Cl)cc1)N/N=C/c1ccc(Cl)cc1`, the Potency was 24.1 µM (active).
Same read-out and setting: for `C=C1c2c(Cl)ccc(O)c2C(O)=C2C(=O)[C@@]3(O)C(O)=C(C(N)=O)C(=O)[C@@H](N(C)C)[C@@H]3[C@@H](O)[C@H]12` the value was 15.2 µM (active).
On to `CCCCN=C(N)N=C(N)N`, for which the “activity, negative = inhibition” value is -7.93% (inactive).
As to `O=C(Nc1ccc([N+](=O)[O-])cc1Cl)c1cc(Cl)ccc1O`, the Potency is 0.482 µM (active).
For the compound `C=C(C)[C@H]1Cc2c(ccc3c2O[C@@H]2COc4cc(OC)c(OC)cc4[C@@H]2C3=O)O1`, the Potency was 0.0383 µM (active).
Turning to `CNC(=O)c1cc(Oc2ccc(NC(=O)Nc3ccc(Cl)c(C(F)(F)F)c3)c(F)c2)ccn1`, the Potency is 10.8 µM (active).
Consider `CC[C@@]1(O)C(=O)OCc2c1cc1n(c2=O)Cc2c-1nc1ccccc1c2/C=N/OC(C)(C)C`, for which the Potency was 0.0764 µM (active).
Consider `CC(=O)N1CCN(c2ccc(OC[C@H]3CO[C@](Cn4ccnc4)(c4ccc(Cl)cc4Cl)O3)cc2)CC1`, for which the Potency is 19.2 µM (active).
For the compound `COc1cc2c(cc1Cc1cccc(Cl)c1F)c(=O)c(C(=O)O)cn2[C@H](CO)C(C)C`, the Potency is 0.215 µM (active).
On the same count and under the same terms, for `CC(=O)[C@]1(O)Cc2c(O)c3c(c(O)c2[C@@H](O[C@H]2C[C@H](N)[C@H](O)[C@H](C)O2)C1)C(=O)c1ccccc1C3=O` the value was 4.82 µM (active).
For `CC(C)OC(=O)OCOP(=O)(CO[C@H](C)Cn1cnc2c(N)ncnc21)OCOC(=O)OC(C)C`, the Potency is 0.0961 µM (active).
Same read-out and setting: the value for `COC(=O)C1=C(C)NC(C)=C(C(=O)OCC(C)C)C1c1ccccc1[N+](=O)[O-]` (centres undefined) was 24.1 µM (active).
For the compound `COC(=O)C[C@](O)(CCCC(C)(C)O)C(=O)O[C@@H]1C(OC)=C[C@]23CCCN2CCc2cc4c(cc2[C@H]13)OCO4`, the Potency is 1.36 µM (active).

The values above are taken from PubChem BioAssay AID1494158 (National Center for Advancing Translational Sciences (NCATS), 2020).
